CF NFkB block: inhibitors of PAF-induced NF-kB signaling, primary screen, cell-based, GFP fluorescence, uHTS. KKLEB NF-kB-GFP reporter, GFP fluorescence overnight. inhibition, % at 5 µM. actives 0.86% (n = 360,000). AID 588850, 2011;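 active = at least 50% inhibition at 5 µM, scaled per plate between neutral and stimulator controls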;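 also: PAF is a Pseudomonas aeruginosa culture filtrate used as stimulus; plate controls were PAF-stimulated DMSO wells for no effect and unstimulated DMSO wells for full effect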
KKLEB cytotox: cytotoxicity in KKLEB CF airway cells, primary screen, cytotoxicity control for CF NF-kB inhibitor project, cell-based, uHTS, fluorescence assay plates; KKLEB CF airway cells viability, ATPlite luminescence, overnight; active compounds read low; cells stimulated with P. aeruginosa culture filtrate; activity change (cytotoxicity), % at 5 µM; actives 0.36% (n = 360,000);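 active = corrected activity change at or below -50% at 5 µM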
TWEAK Fn14 block: inhibitors of TWEAK-Fn14 signaling, primary screen, luciferase reporter cells, uHTS; TWEAK-stimulated Fn14 reporter cells, luciferase luminescence, 8 h; inhibition, % at 10 µM; actives 2% (n = 360,000); in the data active = inhibition above about 50%
Peg3 prom inh: Peg3 promoter-driven luciferase inhibitors, primary screen, cell-based, HeLa, luciferase luminescence. inhibition, % at 20 µM. AID 588405, 2011. HeLa PEG-Prom luciferase reporter, overnight. actives 1.7% (n = 360,000);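 active = inhibition of at least 50% at 20 µM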
HIF-2a block: HIF-2a reporter inhibitors, primary screen, luminescence, 786-0 RCC cells | 786-0 RCC cells HIF-2a reporter, luciferase luminescence, overnight | inhibition, % at 18.8 µM | actives 0.72% (n = 360,000);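 active = inhibition of the luminescence signal of 40% or more relative to plate controls, in a single-dose primary screen at 18.75 µM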
TROY NFkB inh: inhibitors of TROY-driven NF-kB signaling, primary screen, Q293 LMP1-TROYcd cells, NF-kB luciferase, uHTS; AID 1347056, 2019; actives 0.98% (n = 360,000); inhibition, % at 10 µM; Q293 LMP1-TROYcd NF-kB luciferase reporter, 4 h;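 active = compounds whose plate-normalised and pattern-corrected inhibition of the luciferase reporter signal at the single screening dose is 50% or more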
* = called active by the depositor; x = not tested or not shown. The list is not random: actives were taken first. Their share in the collection is about 4%.

SMILES | CF NFkB block | KKLEB cytotox | TWEAK Fn14 block | Peg3 prom inh | HIF-2a block | TROY NFkB inh
COc1ccc2c(c1)Cc1cc(NC(=O)c3ccccc3-c3ccccc3C(=O)O)ccc1-2 | -30 | 12 | -1 | 19 | 18 | 8
CN(CC(=O)N1CCCCCC1)S(=O)(=O)c1ccc(F)cc1 | -6 | 3 | -14 | -99 | -107 | -5
COc1c(C)cccc1C(=O)Nc1ccc(N2CCN(C(=O)c3ccccc3C)CC2)cc1 | 1 | 13 | -1 | 33 | -4 | 18
COc1ccc(C(=O)Nc2nc(-c3ccc([N+](=O)[O-])cc3)c(-c3ccccc3)s2)cc1 | -1 | -4 | 57* | 16 | 21 | 6
O=C(NC(=O)c1ccccc1O)c1ccc(C(F)(F)F)cc1 | 28 | 4 | 24 | -116 | -231 | 3
Cc1ccc(N(CC(=O)Nc2ccc3c(c2)OCCO3)S(=O)(=O)c2c(C)noc2C)cc1 | -3 | 1 | 43 | -106 | 10 | 15
c1ccc(-c2noc(-c3cccc4ccccc34)n2)nc1 | -8 | -30 | 77* | -63 | -43 | 20
O=C(N/N=C/c1cccc(O)c1)c1ccc(COc2ccccc2Br)cc1 | -34 | 5 | -3 | -1 | -36 | 29
CC(=O)c1c(C)[nH]c(C(=O)Nc2ccc(C)cc2Br)c1C | -42 | 10 | -41 | -341 | -213 | -43
CC(CC(=O)N1CCN(c2cccc(Cl)c2)CC1)S(=O)(=O)c1ccc2c(c1)NC(=O)CO2 (stereo not drawn) | -3 | -1 | 59* | 16 | 2 | 47
COc1ccc(C2=NO[C@@](CC(=O)O)(C(=O)Nc3ccc4c(c3)OCCO4)C2)cc1 | 10 | -10 | 43 | -19 | -80 | 55*
CCN(CC)c1ccc2c(Cl)c(Br)c(=O)oc2c1 | 37 | -12 | 85* | 104* | 88* | 43
CCCCCCCCN1C(=O)[C@H](CC(=O)N2CCOCC2)C[C@@]2(C(=O)OC)CC(C)(C)CC=C12 | x | x | x | x | -1 | x
c1ccc2nc(-c3ccc(N4CCOCC4)cc3)ccc2c1 | -20 | -46 | 90* | 32 | -9 | 53*
O=C(c1cccs1)N1CCN(C(=O)c2cccs2)C1=S | 43 | -4 | 70* | 99* | 0 | 29
COc1ccc(N/C=C/C(=O)c2ccccc2)cc1 | -18 | -54* | 90* | -36 | -55 | 40
Cc1ccn2c(CNCC3COCCO3)c(C(=O)N3CCCCCC3)nc2c1 (stereo not drawn) | -10 | 0 | 6 | 2 | 9 | 1
CC(C)c1cc(Cn2c3ccccc3c(=O)n2C(C)C)on1 | 4 | -6 | 15 | 6 | 13 | 7
Cc1ccc(C(C)C)c(OCC(=O)Nc2sc3c(c2C#N)CC(C)(C)NC3(C)C)c1 | 21 | -15 | 50* | 32 | 12 | 47
CC1=NOC(=O)/C1=C/c1ccc(O)c(Cl)c1 | -2 | 22 | 24 | 13 | 27 | 6
Cc1cc(N2CCOCC2)ccc1/C=C\[N+](=O)[O-] | 54* | -10 | 70* | 102* | 55* | 50*
CSc1ncnc2c1ncn2CCCNCc1cccc2ccccc12 | 25 | -20 | -15 | 2 | -2 | 1
CCN(CC)CCCNc1nc2cc(OC)c(OC)cc2c2nc(-c3cccnc3)nn12 | -83 | -5 | -88 | -12 | 15 | -47
COC(=O)C1CCN(C(=O)c2oc3c(Cl)cc(C)cc3c2C)CC1 | 8 | -9 | -14 | -381 | -176 | -39
O=C(O)c1c2c(nc3ccc(S(=O)(=O)N4CCC(C(=O)NC5CCCCCC5)CC4)cc13)CCCC2 | 1 | 10 | 12 | 6 | 4 | -10
SMILES | CF NFkB block | KKLEB cytotox | TWEAK Fn14 block | Peg3 prom inh | HIF-2a block | TROY NFkB inh
CC(C)(C)c1ccc(C(=O)N2CCN(Cc3ccccc3)CC2)cc1 | 18 | -4 | 10 | 6 | -14 | 19
Cc1ccc(-c2nc(C(=O)NCCCN(C)C)cc3c2[nH]c2ccccc23)cc1 | -57 | -4 | -29 | 91* | -23 | -51
CC(C)c1ccc(-c2cc(C(=O)N3N=C(C(F)F)CC3(O)C(F)F)c3ccccc3n2)cc1 (stereo not drawn) | 6 | 2 | 28 | -148 | -228 | -11
CC12CCC(O)CC1=CCC1C2CCC2(C)C1CCC21CCC(=O)O1 (stereo not drawn) | 3 | -6 | -7 | 8 | -1 | 10
COC(=O)c1cc(CSc2nc3ccc(C)cc3[nH]2)oc1C | 6 | 1 | 92* | -63 | -54 | x
Cc1ccc(S(=O)(=O)CCC(=O)N(CCCN2CCOCC2)c2nc3ccccc3s2)cc1 | 49 | -10 | 13 | 45 | -138 | 6
Cc1ccc(C23CC4CC(CC(CN)(C4)C2)C3)cc1 | 12 | -13 | 1 | 103* | 10 | -8
C[C@H](CO)N1C[C@H](C)[C@@H](CN(C)C(=O)OCc2ccccc2)OCc2cn(nn2)CCCC1=O | 6 | 2 | -12 | -12 | 14 | -14
COc1cccc2oc3cc(C#CC4(O)CCCCC4)ccc3c(=O)c12 | 1 | -34 | 73* | -95 | -144 | 77*
Fc1ccc(-[n+]2nc(Nc3ccccc3)sc2-c2c3ccccc3cc3ccccc23)cc1 | 46 | -30 | 49 | 53* | -17 | 34
C=COCCCNc1ncnc2sc(-c3ccccc3)cc12 | 9 | -5 | 87* | 13 | -24 | -2
CC1(C(=O)Nc2ccc3c(c2)OCCO3)CN(S(C)(=O)=O)CC(=O)N1CC(F)(F)F (stereo not drawn) | x | x | x | x | 0 | x
N#Cc1c(C#N)c(SSc2c(C#N)c(C#N)c(N)n2-c2ccccc2)n(-c2ccccc2)c1N | 88* | -89* | 19 | 105* | 7 | 1
CCCS(=O)(=O)NC(=O)C1(C)CCN(C(=O)c2ccnc(Cl)c2)C1 (stereo not drawn) | -7 | -2 | -6 | 18 | 5 | -1
Clc1cccc(-c2cc3nc4c(c(N5CCN(c6cnccn6)CC5)n3n2)CCCC4)c1 | 20 | -14 | 61* | -106 | -115 | 26
Cc1ccc(C)c(N2CCN(S(=O)(=O)c3csc(C(N)=O)c3)CC2)c1 | -16 | 6 | 15 | 11 | 14 | 31
